Laboratory results as given in PubChem BioAssay (EPA / NIEHS).
Some compounds were tested as several samples or in several runs, with calls that do not always agree. Calls of active or inactive are those of the source. How the source made its calls: active means hit-call score of the fitted dose curve at least 0.9, where 1 is the maximum; inactive means score below 0.9.

Assays:
[1] = ATG_E_Box_CIS: Attagene CIS-FACTORIAL HepG2 Assay for human Enhancer Box (E-box) (AID 2282936); conditions: HepG2 E-box cis-reporter transcription, actives raise or lower the signal
Summary of the method: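 E-box-driven reporter transcripts measured in transiently transfected HepG2 after 24 h exposure: RNA reverse-transcribed, PCR-amplified, fluorescently labelled, digested and resolved by capillary electrophoresis. Gain or loss relative to DMSO.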

[2] = ATG_M_61_CIS: Attagene CIS-FACTORIAL HepG2 Assay for M61 Transcription Factor (Internal Marker) (AID 2282937); conditions: HepG2 Attagene CIS-FACTORIAL M61 internal marker reporter; actives raise or lower the signal
Summary of the method: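 Readout: fluorescent reporter mRNA fragments resolved by capillary electrophoresis after RT-PCR. Transiently transfected human HepG2 cells carried MRTU constructs reporting endogenous TF activity; 24 h chemical exposure; gain or loss of signal fitted relative to DMSO.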

[3] = ATG_EGR_CIS: Attagene CIS-FACTORIAL HepG2 Assay for human Early Growth Response 1 (EGR1) (AID 2282938); conditions: HepG2 Attagene CIS-FACTORIAL EGR reporter mRNA; actives raise or lower the signal
Summary of the method: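 Read-out: fluorescent reporter-mRNA fragments resolved by capillary electrophoresis after RT-PCR, 24 h post-dose in transiently transfected HepG2. Endogenous transcription-factor activity reported via cis-element-regulated reporter units; gain or loss fitted relative to DMSO.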

[4] = ATG_M_19_CIS: Attagene CIS-FACTORIAL HepG2 Assay for M19 Transcription Factor (Internal Marker) (AID 2282939); conditions: HepG2 Attagene CIS-FACTORIAL M19 internal marker reporter; actives raise or lower the signal
Summary of the method: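 Chemical-treated HepG2 (24 h) with MRTU constructs; reporter transcripts detected by fluorescent RT-PCR fragment analysis on capillary electrophoresis. Internal background marker, DMSO as baseline.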

[5] = ATG_ERE_CIS: Attagene CIS-FACTORIAL HepG2 Assay for Estrogen Response Element (ERE) (AID 2282940); conditions: HepG2 ERE cis-reporter, Attagene RNA transcript; actives raise or lower the signal
Summary of the method: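 Human liver cells (HepG2) bearing transiently transfected, promoter-regulated reporter units were exposed 24 h. Reporter mRNA induction was detected by capillary electrophoresis of labelled RT-PCR products and fitted bidirectionally to DMSO.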

[6] = ATG_Ets_CIS: Attagene CIS-FACTORIAL HepG2 Assay for human Erythroblast Transformation Specific (ETS) (AID 2282941); conditions: HepG2 ETS cis-reporter transcription, actives raise or lower the signal
Summary of the method: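 Cis-regulated reporter mRNA induction in HepG2 (transient transfection), 24 h exposure, RT-PCR plus capillary electrophoresis detection; DMSO serves as negative control and baseline.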

[7] = molecular target: Hepatocyte nuclear factor 3-beta (Homo sapiens) (UniProt Q9Y261); assay: ATG_FoxA2_CIS: Attagene CIS-FACTORIAL HepG2 Assay for human Forkhead box A2 (FOXA2) (AID 2282942); conditions: HepG2 cis-reporter transcription factor activity, 24 h; actives raise or lower the signal
Chain of Hepatocyte nuclear factor 3-beta (Homo sapiens) (Q9Y261 whole entry, looked up): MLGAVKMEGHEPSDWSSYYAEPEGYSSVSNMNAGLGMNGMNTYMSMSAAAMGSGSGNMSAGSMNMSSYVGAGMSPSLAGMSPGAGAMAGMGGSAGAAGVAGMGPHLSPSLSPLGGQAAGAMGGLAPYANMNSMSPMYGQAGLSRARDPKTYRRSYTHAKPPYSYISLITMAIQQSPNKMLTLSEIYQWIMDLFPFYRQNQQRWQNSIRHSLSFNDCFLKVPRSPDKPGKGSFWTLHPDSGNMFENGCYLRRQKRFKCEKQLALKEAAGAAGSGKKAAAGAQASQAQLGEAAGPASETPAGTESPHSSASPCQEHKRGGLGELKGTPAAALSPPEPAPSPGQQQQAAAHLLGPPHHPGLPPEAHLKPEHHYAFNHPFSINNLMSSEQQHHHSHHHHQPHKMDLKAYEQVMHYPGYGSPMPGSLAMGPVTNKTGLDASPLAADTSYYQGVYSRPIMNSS
Summary of the method: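 Readout: fluorescent reporter transcripts resolved by capillary electrophoresis after RT-PCR. Transiently transfected HepG2, 24 h compound exposure, endogenous TF activity at cis promoter elements. Gain or loss of signal fitted relative to DMSO.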

[8] = ATG_FoxO_CIS: Attagene CIS-FACTORIAL HepG2 Assay for human Forkhead box O (FoxO) (AID 2282943); conditions: HepG2 Attagene cis-reporter, FoxO element, mRNA; actives raise or lower the signal
Summary of the method: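 HepG2, transient MRTU transfection (cis element, endogenous TFs). Dose 24 h. TriZol RNA → oligo(dT) RT → PCR → 6-FAM primer extension → HpaI cut → CE. Gain/loss vs DMSO.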

[9] = ATG_GATA_CIS: Attagene CIS-FACTORIAL HepG2 Assay for human GATA Binding Protein (AID 2282944); conditions: HepG2 GATA cis-element reporter, Attagene multiplex mRNA; actives raise or lower the signal
Summary of the method: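 Transfected cis-reporter HepG2 cells were treated with chemicals for 24 hours. Total RNA was then converted to cDNA, amplified with reporter-specific primers and analysed by fluorescent capillary electrophoresis, using DMSO-treated wells as baseline.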

[10] = ATG_GLI_CIS: Attagene CIS-FACTORIAL HepG2 Assay for human Zinc Finger Protein GLI1 (AID 2282945); conditions: HepG2, Attagene cis-factorial reporter mRNA, GLI element; actives raise or lower the signal
Summary of the method: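 Bidirectional curve fits relative to DMSO, using reporter mRNA levels from RT-PCR plus capillary electrophoresis. Cells were HepG2 transiently carrying cis-regulated reporter constructs, harvested 24 h after dosing.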

[11] = ATG_ISRE_CIS: Attagene CIS-FACTORIAL HepG2 Assay for human Interferon Regulatory Factor 1 (IRF1) binding to an Interferon-Stimulated Response Element (ISRE) (AID 2282948); conditions: HepG2 ISRE cis-reporter (Attagene), mRNA transcription readout; actives raise or lower the signal
Summary of the method: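 Multiplexed mRNA reporter readout in human liver HepG2 cells: cis-element-driven reporters transfected, compound added for 24 h, transcripts amplified, fluorescently labelled and sized by capillary electrophoresis; curve fitting bidirectional against DMSO.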

[12] = ATG_M_32_CIS: Attagene CIS-FACTORIAL HepG2 Assay for M32 Transcription Factor (Internal Marker) (AID 2282949); conditions: HepG2 Attagene cis-factorial M32 reporter, mRNA; actives raise or lower the signal;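 further: background control marker of the multiplexed CIS panel rather than a real target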
Summary of the method: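 HepG2 human liver cells transiently transfected with cis-promoter-driven multiple reporter transcription units, dosed 24 h. Reporter mRNA quantified by RT-PCR, FAM-labelled primer extension, HpaI digest and capillary electrophoresis; bidirectional fit versus DMSO baseline.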

[13] = ATG_M_06_CIS: Attagene CIS-FACTORIAL HepG2 Assay for M06 Transcription Factor (Internal Marker) (AID 2282950); conditions: HepG2 Attagene CIS-FACTORIAL M06 internal marker reporter; actives raise or lower the signal
Summary of the method: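 Cells (HepG2, transiently carrying cis-driven reporter units) receive chemical for 24 h before RNA isolation. Reporter cDNA is PCR-amplified, FAM-labelled by primer extension, HpaI-digested and sized on a capillary analyser.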

[14] = molecular target: Hepatocyte nuclear factor 6 (Homo sapiens) (UniProt Q9UBC0); assay: ATG_HNF6_CIS: Attagene CIS-FACTORIAL HepG2 Assay for human Hepatocyte Nuclear Factor 6 (HNF6) (AID 2282952); conditions: HepG2 Attagene cis-factorial HNF6 reporter transcription; actives raise or lower the signal
Chain of Hepatocyte nuclear factor 6 (Homo sapiens) (Q9UBC0 whole entry, looked up): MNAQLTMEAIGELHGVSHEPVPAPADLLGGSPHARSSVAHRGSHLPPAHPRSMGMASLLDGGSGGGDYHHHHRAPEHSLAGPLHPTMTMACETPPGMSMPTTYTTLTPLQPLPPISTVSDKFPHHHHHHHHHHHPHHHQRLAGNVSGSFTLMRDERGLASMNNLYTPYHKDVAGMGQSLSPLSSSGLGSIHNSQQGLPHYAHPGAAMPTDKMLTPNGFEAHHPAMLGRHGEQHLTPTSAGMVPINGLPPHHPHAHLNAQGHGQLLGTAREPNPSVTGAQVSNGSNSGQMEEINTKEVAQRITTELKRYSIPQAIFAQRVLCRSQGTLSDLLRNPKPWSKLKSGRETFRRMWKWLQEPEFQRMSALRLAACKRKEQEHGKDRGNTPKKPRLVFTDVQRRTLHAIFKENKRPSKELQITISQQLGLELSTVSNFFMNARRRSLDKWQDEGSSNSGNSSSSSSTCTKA
Summary of the method: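 Endogenous transcription factor activity in human HepG2 liver cells was captured through cis-regulated reporter constructs. After 24 h treatment, reporter mRNA was measured by RT-PCR with capillary electrophoresis, and activity was fitted in both directions relative to DMSO.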

[15] = ATG_MRE_CIS: Attagene CIS-FACTORIAL HepG2 Assay for human Metal Responsive Element (MRE) (AID 2282954); conditions: HepG2 MRE cis-reporter transcription, Attagene multiplex; actives raise or lower the signal
Summary of the method: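 Endogenous MRE-dependent transcription read as reporter mRNA in transiently transfected human HepG2 cells at 24 h. RNA reverse-transcribed, PCR-amplified, labelled and resolved by capillary electrophoresis; gain or loss relative to DMSO.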

[16] = molecular target: Hypoxia-inducible factor 1-alpha (Homo sapiens) (UniProt Q16665); assay: ATG_HIF1a_CIS: Attagene CIS-FACTORIAL HepG2 Assay for human Hypoxia Inducible Factor 1 (HIF1A) (AID 2282951); conditions: HepG2 Attagene cis-factorial HIF1a reporter transcription; actives raise or lower the signal
Chain of Hypoxia-inducible factor 1-alpha (Homo sapiens) (Q16665 whole entry, looked up): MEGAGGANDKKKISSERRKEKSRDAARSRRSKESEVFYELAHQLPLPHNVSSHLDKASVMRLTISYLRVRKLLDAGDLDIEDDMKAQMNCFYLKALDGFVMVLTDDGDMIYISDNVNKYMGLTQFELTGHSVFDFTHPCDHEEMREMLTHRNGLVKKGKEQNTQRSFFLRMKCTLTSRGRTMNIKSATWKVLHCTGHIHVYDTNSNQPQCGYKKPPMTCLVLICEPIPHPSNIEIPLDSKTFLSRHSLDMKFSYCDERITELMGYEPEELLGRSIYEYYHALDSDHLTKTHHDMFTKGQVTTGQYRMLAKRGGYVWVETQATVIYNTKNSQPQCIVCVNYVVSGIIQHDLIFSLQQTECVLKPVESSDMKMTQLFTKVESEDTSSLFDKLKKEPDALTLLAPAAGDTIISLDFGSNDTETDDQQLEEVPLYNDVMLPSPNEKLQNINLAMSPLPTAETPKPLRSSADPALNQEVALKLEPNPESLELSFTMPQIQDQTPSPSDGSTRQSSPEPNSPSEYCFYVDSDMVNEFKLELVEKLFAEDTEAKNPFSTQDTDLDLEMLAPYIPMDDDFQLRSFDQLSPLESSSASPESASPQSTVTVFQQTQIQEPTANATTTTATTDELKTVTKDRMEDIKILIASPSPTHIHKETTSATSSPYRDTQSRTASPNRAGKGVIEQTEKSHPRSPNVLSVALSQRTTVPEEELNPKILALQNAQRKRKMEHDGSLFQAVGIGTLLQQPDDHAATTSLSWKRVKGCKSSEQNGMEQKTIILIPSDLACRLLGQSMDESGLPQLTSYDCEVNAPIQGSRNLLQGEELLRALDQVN
Summary of the method: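 RT-PCR/capillary electrophoresis fluorescence readout of reporter transcripts from endogenous-TF-driven cis elements in transfected HepG2 cells, 24 h exposure; activity fitted in both directions against DMSO controls.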

[17] = molecular target: Heat shock factor protein 1 (Homo sapiens) (UniProt Q00613); assay: ATG_HSE_CIS: Attagene CIS-FACTORIAL HepG2 Assay for human Heat Shock Transcription Factor 1 (HSE) (AID 2282953); conditions: HepG2 HSE cis-reporter, Attagene RNA transcription; actives raise or lower the signal
Chain of Heat shock factor protein 1 (Homo sapiens) (Q00613 whole entry, looked up): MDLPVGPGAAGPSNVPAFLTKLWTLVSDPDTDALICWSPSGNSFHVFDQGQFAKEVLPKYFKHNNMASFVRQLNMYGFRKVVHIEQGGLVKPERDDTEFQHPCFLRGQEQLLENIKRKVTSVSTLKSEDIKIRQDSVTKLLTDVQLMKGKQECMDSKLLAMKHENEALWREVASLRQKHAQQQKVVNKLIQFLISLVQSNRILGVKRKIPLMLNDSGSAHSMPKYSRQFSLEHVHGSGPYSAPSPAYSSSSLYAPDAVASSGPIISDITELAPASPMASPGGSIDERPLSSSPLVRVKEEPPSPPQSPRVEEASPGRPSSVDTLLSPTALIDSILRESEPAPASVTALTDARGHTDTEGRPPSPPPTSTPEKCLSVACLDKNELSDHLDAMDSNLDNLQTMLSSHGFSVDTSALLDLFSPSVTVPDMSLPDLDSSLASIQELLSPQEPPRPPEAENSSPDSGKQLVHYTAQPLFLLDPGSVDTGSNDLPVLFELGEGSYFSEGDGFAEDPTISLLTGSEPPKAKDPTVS
Summary of the method: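 Liver-derived HepG2 cells carry transiently introduced multiple reporter units governed by cis promoters. Reporter RNA measured 24 h post-dose through reverse transcription, PCR amplification, fluorescent labelling and capillary electrophoresis, normalised to DMSO.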

[18] = molecular target: Bile acid receptor (Homo sapiens) (UniProt Q96RI1); assay: ATG_IR1_CIS: Attagene CIS-FACTORIAL HepG2 Assay for human Nuclear Receptor Subfamily 1 Group H Member 4 (NR1H4), IR1 submotif (AID 2282946); conditions: IR1 reporter transcription, actives raise or lower the signal
Chain of Bile acid receptor (Homo sapiens) (Q96RI1 whole entry, looked up): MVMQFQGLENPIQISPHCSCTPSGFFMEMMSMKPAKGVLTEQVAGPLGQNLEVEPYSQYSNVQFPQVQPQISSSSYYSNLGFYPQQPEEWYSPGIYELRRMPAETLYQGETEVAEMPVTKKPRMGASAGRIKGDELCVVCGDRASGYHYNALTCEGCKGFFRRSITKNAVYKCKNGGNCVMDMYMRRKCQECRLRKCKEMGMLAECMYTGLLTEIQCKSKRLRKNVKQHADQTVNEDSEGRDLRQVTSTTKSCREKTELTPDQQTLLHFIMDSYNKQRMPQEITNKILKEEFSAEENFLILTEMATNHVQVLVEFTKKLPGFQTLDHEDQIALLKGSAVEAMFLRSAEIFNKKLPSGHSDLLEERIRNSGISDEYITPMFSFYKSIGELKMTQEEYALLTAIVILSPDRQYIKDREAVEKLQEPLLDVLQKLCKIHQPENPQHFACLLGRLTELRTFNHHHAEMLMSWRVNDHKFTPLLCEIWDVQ
Summary of the method: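 HepG2 cells transiently transfected with multiplexed cis-element reporter units read endogenous transcription factor activity. After 24 h compound exposure, reporter mRNA was quantified by RT-PCR, fluorescent labelling, HpaI digestion and capillary electrophoresis; bidirectional fitting versus DMSO baseline.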

[19] = ATG_GRE_CIS: Attagene CIS-FACTORIAL HepG2 Assay for human Glucocorticoid Response Elements (GRE) (AID 2282947); conditions: HepG2 GRE cis-reporter, Attagene multiplex mRNA; actives raise or lower the signal
Summary of the method: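 Reporter transcripts read by RT-PCR with capillary electrophoresis fluorescence after a 24 h chemical exposure of HepG2 cells transiently transfected with multiple cis-element reporter units. Gain or loss fitted against DMSO.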

Measured: AC50

C[N+](C)(C)CCO
not listed: [16] | [17] | [18] | [19]
inactive: all other assays above

OCCN1CCOCC1
active: [5] 21.4 µM
not listed: [9] | [18] | [19]
inactive: all other assays above

CCn1cc(C(=O)O)c(=O)c2ccc(C)nc21
not listed: [4] | [9] | [13] | [14] | [15] | [16] | [19]
inactive: all other assays above

CCCC1CCC(=O)CC1
not listed: [1] | [12] | [18]
inactive: all other assays above

CC1(C)[C@H](C=C(Cl)Cl)[C@H]1C(=O)OCc1cccc(Oc2ccccc2)c1
not listed: [3] | [4] | [15] | [18]
inactive: all other assays above

Nc1ccc(N)c([N+](=O)[O-])c1
active: [5] 41.6 µM [middle of 5 runs] | [17] 25.9 µM
inactive: [1] | [2] | [3] | [4] | [6] | [7] | [8] | [9] | [10] | [11] | [12] | [13] | [16] | [17] | [15]

COc1cc(OC)c2ccc(=O)oc2c1
not listed: [18] | [19]
inactive: all other assays above

CC(=O)c1ccc2ccccc2c1
not listed: [1] | [4] | [12]
inactive: all other assays above

CC(C)Cc1ccccc1
not listed: [3] | [11] | [15] | [18] | [19]
inactive: all other assays above

CC(=O)CCC(=O)O
not listed: [16] | [17] | [18]
inactive: all other assays above

CCCCOC(=O)C(C)OC(=O)CCC (configuration not stated)
not listed: [12] | [18] | [19]
inactive: all other assays above

CCCOC(=O)CC
not listed: [3] | [15] | [16] | [18]
inactive: all other assays above

c1coc(CNc2ncnc3nc[nH]c23)c1
not listed: [1] | [4] | [5] | [16] | [18]
inactive: all other assays above

CCCCCCCOC(C)=O
active: [5] 3.71 µM
not listed: [1] | [4] | [12] | [13] | [18] | [19]
inactive: all other assays above

NCCN1CCNCC1
active: [5] 32.5 µM
not listed: [1] | [11] | [13] | [18] | [19]
inactive: all other assays above

Cc1ccccc1S
active: [5] 20.5 µM | [8] 134 µM | [18] 55.7 µM | [17] 113 µM | [15] 102 µM
not listed: [4] | [11] | [19]
inactive: all other assays above

c1ccc(OCCOc2ccccc2)cc1
active: [16] 26.4 µM
not listed: [4] | [5] | [15] | [18]
inactive: all other assays above

CCNC(=S)NCC
not listed: [1] | [3] | [12] | [18] | [19]
inactive: all other assays above

CCCCOCCOC(=O)c1ccccc1C(=O)OCCOCCCC
active: [15] 23.4 µM
not listed: [1] | [16] | [19]
inactive: all other assays above
